Assay results taken from PubChem BioAssay (NCI).
About 83,000 compounds went through this panel and 20% of them were active in at least one assay; those are over-represented in the sample as a whole.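 Growth was measured after 48 h exposure to one concentration of compound in 96-well plates. Values under 10 count as active.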 The source made the active and inactive calls.

Columns and labels:
Experiment in all cases: NCI-60 one-dose screen, 48 h (100 = growth as untreated, 0 = no growth, -100 = all killed)
Conditions in all cases: 10 µM unless noted
SK-MEL-2 melanoma = system: SK-MEL-2 melanoma
EKVX NSCLC = system: EKVX NSCLC
SN12C renal = system: SN12C renal
UO-31 renal = system: UO-31 renal
TK-10 renal = system: TK-10 renal
ACHN renal = system: ACHN renal
A498 renal = system: A498 renal
CCRF-CEM leukemia = system: CCRF-CEM leukemia
MOLT-4 leukemia = system: MOLT-4 leukemia
SR leukemia = system: SR leukemia
RPMI-8226 leukemia = system: RPMI-8226 leukemia
OVCAR-8 ovarian = system: OVCAR-8 ovarian
OVCAR-5 ovarian = system: OVCAR-5 ovarian
OVCAR-4 ovarian = system: OVCAR-4 ovarian
SK-OV-3 ovarian = system: SK-OV-3 ovarian
IGROV1 ovarian = system: IGROV1 ovarian
OVCAR-3 ovarian = system: OVCAR-3 ovarian
HS 578T breast = system: HS 578T breast
NCI/ADR-RES ovarian = system: NCI/ADR-RES ovarian
T-47D breast = system: T-47D breast

Measured: growth

CCO/C=N/S(=O)(=O)c1cc2c(cc1Cl)NC=NS2(=O)=O
inactive: SK-MEL-2 melanoma 105% | EKVX NSCLC 103% | SN12C renal 104% | UO-31 renal 89.1% | TK-10 renal 101% | ACHN renal 112% | A498 renal 106% | CCRF-CEM leukemia 95.7% | MOLT-4 leukemia 109% | SR leukemia 108% | RPMI-8226 leukemia 104% | OVCAR-8 ovarian 100% | OVCAR-5 ovarian 112% | OVCAR-4 ovarian 117% | SK-OV-3 ovarian 104% | IGROV1 ovarian 104% | OVCAR-3 ovarian 105% | HS 578T breast 101% | NCI/ADR-RES ovarian 109% | T-47D breast 105%

CC(=O)Nc1c(C(=O)Nc2ccccc2)sc2nc3c(cc12)C(OC(C)=O)CCC3 (stereo not given)
inactive: SK-MEL-2 melanoma 89.8% | EKVX NSCLC 99.6% | SN12C renal 89.6% | UO-31 renal 72.9% | TK-10 renal 75.9% | ACHN renal 59.5% | CCRF-CEM leukemia 94.6% | MOLT-4 leukemia 100% | SR leukemia 80% | RPMI-8226 leukemia 107% | OVCAR-8 ovarian 105% | OVCAR-5 ovarian 108% | OVCAR-4 ovarian 108% | SK-OV-3 ovarian 46.6% | IGROV1 ovarian 109% | OVCAR-3 ovarian 104% | HS 578T breast 102% | NCI/ADR-RES ovarian 88.4% | T-47D breast 93.5%
active: A498 renal -1.22%

COCCOCCOCc1n(Cc2ccc3ccccc3n2)c2ccccc2[n+]1Cc1ccc2ccccc2n1
active: SK-MEL-2 melanoma -8.51% | SR leukemia 9.58% | RPMI-8226 leukemia 1.07% | OVCAR-3 ovarian 7.54% | T-47D breast -4.32%
inactive: EKVX NSCLC 71.6% | SN12C renal 11.4% | UO-31 renal 67.3% | TK-10 renal 37.6% | ACHN renal 97.6% | A498 renal 78.1% | CCRF-CEM leukemia 31.6% | MOLT-4 leukemia 26.3% | OVCAR-8 ovarian 19.9% | OVCAR-5 ovarian 40.6% | OVCAR-4 ovarian 15.4% | SK-OV-3 ovarian 21.3% | IGROV1 ovarian 20.2% | HS 578T breast 47.1% | NCI/ADR-RES ovarian 102%

O=S(=O)(Nc1nccs1)c1ccc(Nc2nc(-c3ccncc3)cs2)cc1
inactive: SK-MEL-2 melanoma 105% | EKVX NSCLC 107% | SN12C renal 97.4% | UO-31 renal 101% | TK-10 renal 120% | ACHN renal 99.5% | A498 renal 113% | CCRF-CEM leukemia 104% | MOLT-4 leukemia 117% | SR leukemia 111% | RPMI-8226 leukemia 99.3% | OVCAR-8 ovarian 121% | OVCAR-5 ovarian 117% | OVCAR-4 ovarian 115% | SK-OV-3 ovarian 108% | IGROV1 ovarian 84.1% | OVCAR-3 ovarian 118% | HS 578T breast 96.8% | NCI/ADR-RES ovarian 122% | T-47D breast 105%

COc1ccc(/C=C/C(=O)c2ccc(NC(=O)CSc3nnc(-c4ccc(OC)c(OC)c4)n3-c3ccccc3)cc2)cc1
inactive: SK-MEL-2 melanoma 74.7% | EKVX NSCLC 66% | SN12C renal 40.5% | TK-10 renal 101% | ACHN renal 59.9% | A498 renal 93.5% | MOLT-4 leukemia 10.8% | OVCAR-8 ovarian 11.4% | OVCAR-5 ovarian 112% | OVCAR-4 ovarian 91.3% | SK-OV-3 ovarian 85.1% | OVCAR-3 ovarian 59.8% | HS 578T breast 86.6% | NCI/ADR-RES ovarian 57.4% | T-47D breast 36.2%
active: UO-31 renal -81.3% | CCRF-CEM leukemia -20.9% | SR leukemia -38.2% | RPMI-8226 leukemia -25% | IGROV1 ovarian -36.7%

CC1(c2ccccc2Cl)NC(=O)NC1=O (stereo not given)
inactive: SK-MEL-2 melanoma 95.6% | EKVX NSCLC 105% | SN12C renal 105% | UO-31 renal 94% | TK-10 renal 90% | ACHN renal 108% | A498 renal 94.9% | CCRF-CEM leukemia 101% | MOLT-4 leukemia 94.5% | SR leukemia 98.5% | RPMI-8226 leukemia 102% | OVCAR-8 ovarian 102% | OVCAR-5 ovarian 106% | OVCAR-4 ovarian 109% | SK-OV-3 ovarian 97.3% | IGROV1 ovarian 106% | OVCAR-3 ovarian 106% | HS 578T breast 99.7% | NCI/ADR-RES ovarian 96.9% | T-47D breast 79.3%

Cc1cc2ccccc2c[n+]1CC(=O)c1ccc(-c2ccccc2)cc1
active: OVCAR-4 ovarian 9.69%
inactive: SK-MEL-2 melanoma 84.3% | EKVX NSCLC 54.8% | SN12C renal 55.4% | UO-31 renal 61.5% | TK-10 renal 68.5% | ACHN renal 79.4% | A498 renal 56.5% | CCRF-CEM leukemia 53.4% | MOLT-4 leukemia 49.3% | SR leukemia 54.7% | RPMI-8226 leukemia 19.6% | OVCAR-8 ovarian 43.8% | OVCAR-5 ovarian 73.1% | SK-OV-3 ovarian 64.1% | IGROV1 ovarian 49.2% | OVCAR-3 ovarian 31.9% | HS 578T breast 83.5% | NCI/ADR-RES ovarian 101% | T-47D breast 38.2%

O=[N+]([O-])c1ccc(N=Nc2c(O)c(N=Nc3cc([N+](=O)[O-])cc([N+](=O)[O-])c3O)cc(N=Nc3cc(S(=O)(=O)O)cc4cc(S(=O)(=O)O)cc(O)c34)c2O)cc1
inactive: SK-MEL-2 melanoma 100% | EKVX NSCLC 102% | SN12C renal 101% | UO-31 renal 83.2% | TK-10 renal 98.6% | ACHN renal 101% | A498 renal 107% | CCRF-CEM leukemia 97.2% | MOLT-4 leukemia 86.7% | SR leukemia 86.1% | RPMI-8226 leukemia 102% | OVCAR-8 ovarian 108% | OVCAR-5 ovarian 104% | OVCAR-4 ovarian 98.4% | SK-OV-3 ovarian 96.2% | IGROV1 ovarian 108% | OVCAR-3 ovarian 104% | HS 578T breast 101% | NCI/ADR-RES ovarian 103% | T-47D breast 109%

COc1ccc(C2C(c3ccccc3)C(=O)N2c2cc(OC)c(OC)c(OC)c2)cc1I (stereo not given)
inactive: SK-MEL-2 melanoma 56.3% | EKVX NSCLC 61.9% | SN12C renal 33% | UO-31 renal 18.7% | TK-10 renal 75.1% | ACHN renal 26.5% | OVCAR-8 ovarian 16.7% | OVCAR-5 ovarian 35.9% | OVCAR-4 ovarian 39.8% | IGROV1 ovarian 20.6% | OVCAR-3 ovarian 12% | HS 578T breast 22.1% | T-47D breast 69.7%
active: A498 renal -2.63% | CCRF-CEM leukemia 7.6% | MOLT-4 leukemia 7.85% | SR leukemia 8.89% | RPMI-8226 leukemia -9.86% | SK-OV-3 ovarian 6.66% | NCI/ADR-RES ovarian 9.97%

Cc1cnc(-c2ccc(-c3ccc(NC(=O)Nc4c(F)cc(F)cc4F)cc3F)c3c2C(=O)NC3)[nH]1
active: SN12C renal 3.34% | SR leukemia -3.54% | OVCAR-4 ovarian -16.5% | OVCAR-3 ovarian -34% | HS 578T breast -5.61%
inactive: SK-MEL-2 melanoma 58.1% | EKVX NSCLC 52% | UO-31 renal 50.3% | TK-10 renal 83.6% | ACHN renal 50.4% | A498 renal 22.4% | CCRF-CEM leukemia 23.9% | MOLT-4 leukemia 18.3% | RPMI-8226 leukemia 22.2% | OVCAR-8 ovarian 39% | OVCAR-5 ovarian 71% | SK-OV-3 ovarian 49.6% | IGROV1 ovarian 33% | NCI/ADR-RES ovarian 72.4% | T-47D breast 73.6%

Cn1c2ccccc2c2c(OC(=O)c3ccccc3)c3c(nc21)-c1ccccc1C3
inactive: SK-MEL-2 melanoma 81.1% | EKVX NSCLC 86% | SN12C renal 98.1% | UO-31 renal 79.9% | TK-10 renal 124% | ACHN renal 97.1% | A498 renal 119% | CCRF-CEM leukemia 98.8% | MOLT-4 leukemia 96.3% | SR leukemia 91.7% | RPMI-8226 leukemia 96.2% | OVCAR-8 ovarian 92.7% | OVCAR-5 ovarian 112% | OVCAR-4 ovarian 95.7% | SK-OV-3 ovarian 92% | IGROV1 ovarian 82.5% | OVCAR-3 ovarian 99.1% | HS 578T breast 107% | NCI/ADR-RES ovarian 99% | T-47D breast 63.7%

CC1CCCN(CCCCCOc2ccc3oc4ccccc4c(=O)c3c2)C1 (stereo not given)
inactive: SK-MEL-2 melanoma 82.3% | EKVX NSCLC 84% | SN12C renal 64.3% | UO-31 renal 61.2% | TK-10 renal 82.3% | ACHN renal 98.9% | A498 renal 75.9% | CCRF-CEM leukemia 70.9% | MOLT-4 leukemia 49% | SR leukemia 36.4% | RPMI-8226 leukemia 50.7% | OVCAR-8 ovarian 77.5% | OVCAR-5 ovarian 79.4% | OVCAR-4 ovarian 83.1% | SK-OV-3 ovarian 99.7% | IGROV1 ovarian 67.3% | OVCAR-3 ovarian 77.9% | HS 578T breast 77.8% | NCI/ADR-RES ovarian 73.3% | T-47D breast 65.4%

O=C(CN1N=C(c2ccc(F)cc2)CCC1=O)Nc1nccs1
inactive: SK-MEL-2 melanoma 101% | EKVX NSCLC 98.3% | SN12C renal 96.9% | UO-31 renal 87.6% | ACHN renal 107% | A498 renal 84.1% | CCRF-CEM leukemia 94% | MOLT-4 leukemia 97.5% | SR leukemia 92.8% | RPMI-8226 leukemia 103% | OVCAR-8 ovarian 98.6% | OVCAR-5 ovarian 107% | OVCAR-4 ovarian 97.6% | SK-OV-3 ovarian 97.7% | IGROV1 ovarian 100% | OVCAR-3 ovarian 113% | HS 578T breast 100% | NCI/ADR-RES ovarian 109% | T-47D breast 83.7%
active: TK-10 renal -95.6%

CC(=O)c1ccc(NC(=O)CSc2nnc(-c3cc(-c4ccc(C)cc4)nc4ccccc34)o2)cc1
inactive: SK-MEL-2 melanoma 81.5% | EKVX NSCLC 78.3% | SN12C renal 20% | UO-31 renal 11.5% | TK-10 renal 43% | ACHN renal 63.6% | A498 renal 70.5% | CCRF-CEM leukemia 53.6% | MOLT-4 leukemia 43.5% | OVCAR-8 ovarian 49.3% | OVCAR-5 ovarian 101% | SK-OV-3 ovarian 81.7% | IGROV1 ovarian 57.3% | OVCAR-3 ovarian 77.4% | HS 578T breast 23.3% | NCI/ADR-RES ovarian 60.2% | T-47D breast 44.8%
active: SR leukemia -12.5% | RPMI-8226 leukemia 7.74% | OVCAR-4 ovarian -12.5%

COc1cc(F)c(-c2nc3c(C)cccc3n2Cc2c(F)cccc2F)c(F)c1
inactive: SK-MEL-2 melanoma 93.6% | EKVX NSCLC 87.9% | SN12C renal 92.1% | UO-31 renal 72.2% | TK-10 renal 90.5% | ACHN renal 101% | A498 renal 87% | CCRF-CEM leukemia 98.6% | MOLT-4 leukemia 60.6% | SR leukemia 88.3% | RPMI-8226 leukemia 68.2% | OVCAR-8 ovarian 90.5% | OVCAR-5 ovarian 94.6% | OVCAR-4 ovarian 77.6% | SK-OV-3 ovarian 90.5% | IGROV1 ovarian 69.4% | OVCAR-3 ovarian 96.2% | HS 578T breast 91.6% | NCI/ADR-RES ovarian 77.9% | T-47D breast 71.4%
